The values that follow come from PubChem BioAssay (NCI).

The panel holds about 83,000 compounds, 20% with a hit somewhere; the sample as a whole holds those more often.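 Activity criterion: percent growth below 10, measured after cells in 96-well plates were exposed to a single compound concentration for 48 hours.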 A number with no mark means an inactive call. Active and inactive are the calls of the source.

This test relates to ACHN renal. As to the kind of experiment: NCI-60 one-dose screen, 48 h (100 = growth as untreated, 0 = no growth, -100 = all killed). Particulars: 10 µM unless noted.
For the compound `CCOC(=O)Oc1c(OC)cc(C(=O)O[C@@H]2C[C@@H]3CN4CCc5c([nH]c6cc(OC)ccc56)[C@H]4C[C@@H]3[C@H](C(=O)OC)[C@H]2OC)cc1OC`, the growth was 66.5%. In the case of `O=C1Nc2ccccc2/C1=C\c1cccc(/C=C2/C(=O)Nc3ccccc32)n1`, the growth is -100% (active). To `NC(=O)CN1CCN(c2ccccc2Cl)CC1` belongs 103%; to `CSc1nnc2c(=O)n(C)c(=O)n(C)c2n1`, 98%; to `NC(=O)c1cccc(-c2ccccc2N2CCCCC2)c1`, 95.3%. As to `COc1cnccc1-c1nc2ccc3[nH]ncc3c2c2c1CCCC2`, the growth is 37.6%. To `c1ccc(-c2nnc(Nc3ccc4c(c3)OCCO4)o2)c(NCc2ccncc2)c1` belongs 23.4%; to `CNC(=O)Nc1ccc(-c2nc(N3CCOCC3)nc3c2cnn3C2CCOCC2)cc1`, 4.27% (active).

On to `O=C(N/N=C/c1ccc(O)c(O)c1)c1sc2ccccc2c1Cl`, for which the growth is 62.9%.

Regarding `COc1cc(C2CC(c3cccc(Nc4ccncc4)c3)=NN2c2ccccc2)cc(OC)c1OC` (centres undefined), the growth was 65.6%. On to `Nc1ccccc1NC(=O)c1ccc(CN2CCC/C(=C\c3cccc(Cl)c3)C2=O)cc1`, for which the growth is 5.98% (active). Turning to `C[C@H]1[C@H](C)CC[C@]2(CO)CC[C@]3(C)C(=CC[C@@H]4[C@@]5(C)CCCNC(C)(C)[C@@H]5CC[C@]43C)[C@H]12`, the growth is -66.3% (active).

On to `O=c1[nH]nc(-c2ccc(Br)cc2)cc1Cc1ccc(O)cc1`, for which the growth is 105%. With `CC1(C)CC[C@]2(C(=O)NCC#CCN3CCOCC3)CC[C@]3(C)C(=CC[C@@H]4[C@@]5(C)Cc6c([nH]c7ccccc67)C(C)(C)[C@@H]5CC[C@]43C)[C@@H]2C1`, the growth was 73.1%.
